In the supplement of paper PMC3334620:
Over roughly 33,000 sequences, “E-score (-0.5 to 0.5)” has its median near -0.036; the highest 2% begin near 0.37. Shown is part of a subset that was picked to be rich in the highest values.

The sequences below were run against T1, Yer064c (UniProt P40041) (assay: PBM E-score (8-mer binding enrichment) (E-score (-0.5 to 0.5)); higher = stronger / more preferred TF binding). Conditions: protein concentration: 200 nM; construct: GST-full length.
T1 sequence: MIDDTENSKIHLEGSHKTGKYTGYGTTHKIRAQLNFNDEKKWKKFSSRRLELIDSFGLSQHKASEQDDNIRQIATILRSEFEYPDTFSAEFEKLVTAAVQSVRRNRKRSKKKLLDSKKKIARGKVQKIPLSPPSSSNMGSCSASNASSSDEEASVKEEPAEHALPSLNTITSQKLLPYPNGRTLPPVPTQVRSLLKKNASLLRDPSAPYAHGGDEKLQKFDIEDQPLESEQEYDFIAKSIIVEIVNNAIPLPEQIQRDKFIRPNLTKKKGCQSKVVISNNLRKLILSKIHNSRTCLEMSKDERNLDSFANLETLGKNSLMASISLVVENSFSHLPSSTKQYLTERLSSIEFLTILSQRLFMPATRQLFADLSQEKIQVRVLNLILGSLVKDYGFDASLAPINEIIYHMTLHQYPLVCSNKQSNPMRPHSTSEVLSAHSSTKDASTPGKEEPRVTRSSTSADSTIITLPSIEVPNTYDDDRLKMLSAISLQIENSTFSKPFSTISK
Experimental: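 Universal 'all 10-mer' protein binding microarrays (Agilent AMADID 015681) probed with GST-tagged S. cerevisiae TFs (full-length or DBD) made by in vitro transcription/translation (PURExpress), about 100-200 nM. Bound TF was detected with fluorescent anti-GST. Each ungapped 8-mer (which stands for itself and its reverse complement) is scored by the PBM enrichment score (E-score), a modified Wilcoxon-Mann-Whitney statistic from -0.5 to +0.5, computed with the Universal PBM Analysis Suite. Scale: above 0.35 generally sequence-specific binding.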

Sequence	PBM E-score
CGTAATCC	-0.0532
CACGAGTA	0.0787
AATATAAA	0.0817
AACTCGTA	-0.019
GACTATAC	0.413
TAGCCATA	0.28
CGAATCAC	0.4
AAGTTGTA	-0.0146
AGTCAGAC	0.436
CGTGAGTC	0.48
GGACTCAC	0.43
AGTCAGAT	0.427
CTGAGCCA	0.31
AAAAACCT	0.111
CAAGTCAG	0.306
GAGGACCA	-0.0209
ATGTAGTA	0.0442
AGATGGTC	-0.295
ATTCAATG	0.204
ACTGAGTG	0.161
AACTCAGA	0.164
CACTTTGA	0.184
CTGACTAC	0.469
ATGATTGA	0.423
ATCGAGTG	0.139

Sequence	PBM E-score
CCTGCGCA	-0.352
AACGCACA	-0.185
GTGATTGA	0.401
GAGCGTAA	0.0724
CACTATCC	-0.196
AAAGTCAC	0.411
ATGATACA	0.246
ACCTTGAA	0.0165
CCGCTAGC	-0.334
CTGTAGAC	0.0599
ATTTTGTA	0.00667
ATCTCTAG	-0.0229
GGTGATGA	0.191
CAATCAGA	0.208
ACGACTAC	0.415
ACGGCCGC	-0.0196
ACCTGGAG	0.0449
ACGGCCTC	-0.163
CCACTCAC	-0.0373
GGGAGTCA	0.477
CACTAACA	0.0977
ACTCATGC	0.378
GTCCTCAA	0.159
CCGCACCA	0.017
AATCACGG	0.322

Sequence	PBM E-score
GACGGCAA	-0.0972
ATGAGTGC	0.226
CTCATCGA	0.173
GAATAGTC	0.38
AGTCATAT	0.484
AACTCAGC	0.022
CGTCGCTA	-0.0862
ATAAGTCC	0.161
ATCCGAAT	0.0995
GCGGTTAC	0.0193
GCAGACTA	0.309
TAGTCAGA	0.457
CACCGTAC	-0.0293
ATTCTCTA	0.0286
AACGTGGC	-0.0783
ACTACTCT	0.239
AACTATAC	0.172
TAGTTGAA	0.127
TATAGTAA	0.0693
GACTCTCC	0.411
CGCGGACC	-0.262
GACTAACA	0.449
AGCGACGC	-0.273
AATCACTG	0.375
ACGTCACG	-0.289

Sequence	PBM E-score
CAATGGTC	0.183
ATCCGTTG	-0.037
AATATGGA	-0.0374
AATGAGAC	0.257
GCTACTAA	-0.101
CAAATCTC	0.0434
CCAGAGTA	-0.0992
AAAACTCT	-0.168
AAGGACTT	0.0394
ACGGAGTG	-0.215
GACTGGGC	0.0848
ACGCATAT	-0.225
GTAATCAC	0.413
AGTCAATC	0.426
AGAGACAG	-0.0696
ACTTGACA	0.0454
CCGGAGTC	0.373
ACGAATCT	0.123
CCTCATAC	-0.153
CATAGTGG	-0.088
GGCGGCCC	-0.0657
AGACTACT	0.376
CACTTAGA	0.0684
AGAGACAA	-0.175
GCGGAACA	0.0307

Sequence	PBM E-score
ATTTGAGG	-0.0184
AAGTCCTA	0.186
GCGGAGTA	-0.0756
AAGTCTTA	0.213
AATCATTC	0.417
AGGATGAT	0.281
ACTGTGAA	0.0208
AAGCATAT	0.0236
CATGACGA	0.0513
GGGAAACC	-0.0566
AGACTACC	0.354
ACGCGACT	0.376
ACGAACGT	-0.129
CGTTGCGC	-0.22
CCCGCCCC	-0.223
TGGGCGAA	0.0204
CACTCAAC	0.0472
ATTCAGCG	-0.0722
CAGTCAGC	0.406
ACGCCACT	-0.186
ATCATGAC	0.369
TAATGGCA	-0.172
CCATAGTA	0.0975
CCGTTTGA	0.0399
GATTCAAA	0.371

Sequence	PBM E-score
ACCGGAGA	-0.00273
CGGTATAC	-0.119
CCTCACCC	-0.213
AGCCATTG	0.247
AATCAGGG	0.271
AGTGACGG	-0.0747
CGTCGTGC	-0.106
GCTGACGA	0.129
CGAGCAGA	-0.0955
CTGTAGTA	0.13
CATCATAA	0.0722
GAGGACAA	-0.195
AAAGAGTT	0.219
AACTCTCG	-0.105
AGACTCTC	0.334
TACTATGA	0.318
CTGGCGCC	-0.331
AGTCAGTA	0.42
ATTCACTC	0.0742
CAAAACTC	-0.0536
ATTCATAG	0.166
ATATGCAG	0.196
CGTACTCA	0.335
TGTCCTAA	-0.0793
GTACAGGA	-0.0544

Sequence	PBM E-score
CTAGTCTC	0.278
AAAAGCCG	-0.213
CCAACACC	-0.158
CGAAGTCA	0.437
GTCACCAC	0.29
AGCGAATA	0.0298
CCACTAGA	-0.195
ACCAGCGC	-0.221
CCGACAAA	-0.0238
GCGACTCA	0.483
GTGACGGA	-0.0635
GAGACACA	0.288
GCGACTCC	0.39
GCCAACCC	-0.343
AGCCCGGG	-0.144
CATTAGGA	0.0671
CGAAGCCA	0.0935
TCAAAGCA	0.0603
GAGCACAA	0.0121
ATGGCTTC	0.156
GCGCTTTA	-0.161
GATCACCC	0.00825
GTCACGAA	0.106
ATTTAGTG	0.127
AAGCGACC	-0.161

Sequence	PBM E-score
GACTATGA	0.435
GACTTATC	0.307
ACGAGAGC	-0.143
CATAATCC	-0.0164
CGAGTCAG	0.46
CGGTACAG	-0.12
ACAATCAA	0.202
AATGGGCT	-0.041
CATGAATA	0.178
AGGACTAC	0.341
AGTCAGCC	0.458
AAATCAAG	0.0497
AGTCATAA	0.476
ACCATGAT	0.217
CATCCGAA	0.123
GACTCTGA	0.392
ACTTGACT	0.412
CACTCCCA	0.0058
GACGAAGC	-0.0864
CGTCATGC	-0.173
AAGGAAGG	-0.0955
AATTAGTA	0.103
ACTAATCC	0.208
AATCGTGC	0.137
GGTCAATA	0.108

Sequence	PBM E-score
CTCATGAC	0.381
AACTACTC	0.199
CGGCGATA	0.143
CCGTTATC	0.0125
AACCAACC	-0.128
CACTCCTC	-0.206
CGAGAACA	0.0131
CGGGCACA	-0.212
GAGAGCGA	-0.0993
AATTTTGT	0.161
AGAATCAG	0.325
AATCACCC	0.426
GGGTATAA	-0.108
CGTCATGA	0.253
AGACCCGG	-0.0102
AAATGATT	0.437
GCGACTAC	0.391
AAGTCATG	0.465
CGTAGTCC	0.262
ATTCACTG	0.138
AACCCCAG	-0.047
TACCTGGA	0.0309
